Assay results as given in ChEMBL document CHEMBL2218924, “A broad activity screen in support of a chemogenomic map for kinase signalling research and drug discovery” (Biochem J, 2013).

Assays:
[1] = target: T1, Testis-specific serine/threonine-protein kinase 1 (Homo sapiens) (UniProt Q9BXA7); conditions: at 1 µM
T1 sequence (whole entry): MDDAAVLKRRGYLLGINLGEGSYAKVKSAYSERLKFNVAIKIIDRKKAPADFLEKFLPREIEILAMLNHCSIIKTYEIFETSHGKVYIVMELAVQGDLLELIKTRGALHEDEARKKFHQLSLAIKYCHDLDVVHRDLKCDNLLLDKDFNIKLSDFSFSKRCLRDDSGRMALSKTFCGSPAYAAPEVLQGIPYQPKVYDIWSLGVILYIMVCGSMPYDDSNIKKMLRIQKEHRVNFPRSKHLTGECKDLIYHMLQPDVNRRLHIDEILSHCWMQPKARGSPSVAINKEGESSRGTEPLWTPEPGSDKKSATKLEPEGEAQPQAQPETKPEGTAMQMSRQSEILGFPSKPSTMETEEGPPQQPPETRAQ

[2] = target: T1, Testis-specific serine/threonine-protein kinase 1 (Homo sapiens); conditions: at 10 µM
[3] = target: T2, Testis-specific serine/threonine-protein kinase 2 (Homo sapiens) (UniProt Q96PF2); conditions: at 10 µM
T2 sequence (whole entry): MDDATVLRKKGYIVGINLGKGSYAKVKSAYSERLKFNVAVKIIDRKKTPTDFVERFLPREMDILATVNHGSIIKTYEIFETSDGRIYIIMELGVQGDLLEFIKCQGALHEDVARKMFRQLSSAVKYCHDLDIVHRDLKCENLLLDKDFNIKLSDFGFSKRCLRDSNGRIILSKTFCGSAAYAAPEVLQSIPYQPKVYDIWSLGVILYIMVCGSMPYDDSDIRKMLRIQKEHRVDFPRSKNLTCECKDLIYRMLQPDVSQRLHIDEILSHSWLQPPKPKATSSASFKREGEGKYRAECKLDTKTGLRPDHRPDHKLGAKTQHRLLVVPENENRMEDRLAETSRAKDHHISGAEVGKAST

[4] = target: T3, Tyrosine-protein kinase Tec (Homo sapiens) (UniProt P42680); conditions: at 1 µM
T3 sequence (whole entry): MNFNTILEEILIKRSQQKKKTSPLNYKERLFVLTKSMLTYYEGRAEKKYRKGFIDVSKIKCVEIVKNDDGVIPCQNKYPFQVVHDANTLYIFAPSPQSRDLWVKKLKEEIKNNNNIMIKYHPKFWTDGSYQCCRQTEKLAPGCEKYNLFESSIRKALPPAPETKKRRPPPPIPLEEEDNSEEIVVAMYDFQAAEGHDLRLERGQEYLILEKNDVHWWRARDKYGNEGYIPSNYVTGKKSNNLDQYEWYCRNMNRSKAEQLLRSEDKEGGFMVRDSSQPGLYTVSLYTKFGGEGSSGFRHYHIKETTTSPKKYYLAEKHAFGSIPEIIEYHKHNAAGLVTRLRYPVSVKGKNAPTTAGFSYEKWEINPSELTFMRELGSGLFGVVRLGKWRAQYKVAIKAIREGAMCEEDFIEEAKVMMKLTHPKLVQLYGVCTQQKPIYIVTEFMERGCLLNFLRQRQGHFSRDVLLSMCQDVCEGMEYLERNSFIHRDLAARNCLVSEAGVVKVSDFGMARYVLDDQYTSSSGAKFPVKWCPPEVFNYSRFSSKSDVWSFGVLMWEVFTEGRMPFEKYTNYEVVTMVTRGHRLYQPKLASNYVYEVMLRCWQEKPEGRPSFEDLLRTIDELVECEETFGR

[5] = target: T3, Tyrosine-protein kinase Tec (Homo sapiens); conditions: at 10 µM
[6] = target: High affinity nerve growth factor receptor (Homo sapiens) (UniProt P04629); conditions: at 1 µM
Chain of High affinity nerve growth factor receptor (Homo sapiens) (P04629 33-796 limits assumed): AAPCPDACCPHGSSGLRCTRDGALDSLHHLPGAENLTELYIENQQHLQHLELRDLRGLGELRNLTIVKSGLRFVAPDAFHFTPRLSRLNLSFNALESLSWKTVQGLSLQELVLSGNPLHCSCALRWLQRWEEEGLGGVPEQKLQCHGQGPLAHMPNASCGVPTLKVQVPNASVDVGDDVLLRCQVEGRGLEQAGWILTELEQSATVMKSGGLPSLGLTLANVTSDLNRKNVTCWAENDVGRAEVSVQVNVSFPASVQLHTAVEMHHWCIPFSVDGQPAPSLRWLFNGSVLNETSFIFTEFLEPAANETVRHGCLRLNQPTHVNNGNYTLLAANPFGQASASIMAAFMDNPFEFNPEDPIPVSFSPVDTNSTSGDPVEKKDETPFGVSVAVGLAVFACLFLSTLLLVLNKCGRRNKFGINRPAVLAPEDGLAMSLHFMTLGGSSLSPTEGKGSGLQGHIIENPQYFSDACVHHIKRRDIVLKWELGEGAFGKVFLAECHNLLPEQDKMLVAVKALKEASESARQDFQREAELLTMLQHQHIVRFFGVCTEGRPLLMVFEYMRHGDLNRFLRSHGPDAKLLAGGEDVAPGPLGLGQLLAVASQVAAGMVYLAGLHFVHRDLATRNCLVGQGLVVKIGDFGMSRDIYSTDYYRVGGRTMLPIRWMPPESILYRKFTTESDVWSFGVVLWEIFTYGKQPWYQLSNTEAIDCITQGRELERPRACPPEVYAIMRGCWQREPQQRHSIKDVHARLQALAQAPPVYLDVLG

[7] = target: High affinity nerve growth factor receptor (Homo sapiens) (UniProt P04629); conditions: at 10 µM
[8] = target: BDNF/NT-3 growth factors receptor (Homo sapiens) (UniProt Q16620); conditions: at 1 µM
Chain of BDNF/NT-3 growth factors receptor (Homo sapiens) (Q16620 32-822 limits assumed): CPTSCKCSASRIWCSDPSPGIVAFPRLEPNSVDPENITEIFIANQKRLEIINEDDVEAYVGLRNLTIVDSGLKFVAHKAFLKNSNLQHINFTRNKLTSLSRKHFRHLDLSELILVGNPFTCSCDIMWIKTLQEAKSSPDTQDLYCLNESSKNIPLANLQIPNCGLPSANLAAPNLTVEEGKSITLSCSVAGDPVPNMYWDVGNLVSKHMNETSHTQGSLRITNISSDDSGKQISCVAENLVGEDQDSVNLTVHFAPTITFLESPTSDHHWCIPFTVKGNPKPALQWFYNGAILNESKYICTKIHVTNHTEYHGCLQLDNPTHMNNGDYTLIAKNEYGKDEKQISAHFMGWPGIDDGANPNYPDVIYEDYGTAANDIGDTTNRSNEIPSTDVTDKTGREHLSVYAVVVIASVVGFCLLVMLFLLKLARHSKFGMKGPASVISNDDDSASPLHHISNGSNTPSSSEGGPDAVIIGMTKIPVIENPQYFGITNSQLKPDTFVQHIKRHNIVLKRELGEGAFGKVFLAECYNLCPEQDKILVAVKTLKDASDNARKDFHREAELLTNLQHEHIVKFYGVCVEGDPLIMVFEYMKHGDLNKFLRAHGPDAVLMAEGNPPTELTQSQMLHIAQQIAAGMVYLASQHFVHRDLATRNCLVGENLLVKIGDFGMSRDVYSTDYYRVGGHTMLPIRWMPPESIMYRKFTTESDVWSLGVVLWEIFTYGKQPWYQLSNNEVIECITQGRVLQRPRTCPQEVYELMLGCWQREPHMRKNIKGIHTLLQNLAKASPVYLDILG

[9] = target: BDNF/NT-3 growth factors receptor (Homo sapiens) (UniProt Q16620); conditions: at 10 µM
[10] = target: T4, Tyrosine-protein kinase TXK (Homo sapiens) (UniProt P42681); conditions: at 1 µM
T4 sequence (whole entry): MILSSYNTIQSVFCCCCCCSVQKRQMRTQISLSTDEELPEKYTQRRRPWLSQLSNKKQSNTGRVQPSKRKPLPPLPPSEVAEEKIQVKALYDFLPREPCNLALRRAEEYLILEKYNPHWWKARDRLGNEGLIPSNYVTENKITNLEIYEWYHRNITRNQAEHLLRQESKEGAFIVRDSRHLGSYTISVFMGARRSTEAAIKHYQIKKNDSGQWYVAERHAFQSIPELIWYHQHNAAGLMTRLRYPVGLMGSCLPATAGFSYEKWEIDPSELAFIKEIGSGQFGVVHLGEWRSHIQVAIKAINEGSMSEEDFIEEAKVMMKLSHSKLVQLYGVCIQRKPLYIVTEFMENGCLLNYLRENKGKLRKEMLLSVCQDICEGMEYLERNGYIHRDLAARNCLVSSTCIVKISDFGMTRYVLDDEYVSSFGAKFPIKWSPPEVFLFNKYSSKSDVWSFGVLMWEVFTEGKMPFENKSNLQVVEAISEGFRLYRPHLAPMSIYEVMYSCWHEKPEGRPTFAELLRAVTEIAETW

[11] = target: T4, Tyrosine-protein kinase TXK (Homo sapiens); conditions: at 10 µM
[12] = target: T5, Serine/threonine-protein kinase ULK2 (Homo sapiens) (UniProt Q8IYT8); conditions: at 10 µM
T5 sequence (whole entry): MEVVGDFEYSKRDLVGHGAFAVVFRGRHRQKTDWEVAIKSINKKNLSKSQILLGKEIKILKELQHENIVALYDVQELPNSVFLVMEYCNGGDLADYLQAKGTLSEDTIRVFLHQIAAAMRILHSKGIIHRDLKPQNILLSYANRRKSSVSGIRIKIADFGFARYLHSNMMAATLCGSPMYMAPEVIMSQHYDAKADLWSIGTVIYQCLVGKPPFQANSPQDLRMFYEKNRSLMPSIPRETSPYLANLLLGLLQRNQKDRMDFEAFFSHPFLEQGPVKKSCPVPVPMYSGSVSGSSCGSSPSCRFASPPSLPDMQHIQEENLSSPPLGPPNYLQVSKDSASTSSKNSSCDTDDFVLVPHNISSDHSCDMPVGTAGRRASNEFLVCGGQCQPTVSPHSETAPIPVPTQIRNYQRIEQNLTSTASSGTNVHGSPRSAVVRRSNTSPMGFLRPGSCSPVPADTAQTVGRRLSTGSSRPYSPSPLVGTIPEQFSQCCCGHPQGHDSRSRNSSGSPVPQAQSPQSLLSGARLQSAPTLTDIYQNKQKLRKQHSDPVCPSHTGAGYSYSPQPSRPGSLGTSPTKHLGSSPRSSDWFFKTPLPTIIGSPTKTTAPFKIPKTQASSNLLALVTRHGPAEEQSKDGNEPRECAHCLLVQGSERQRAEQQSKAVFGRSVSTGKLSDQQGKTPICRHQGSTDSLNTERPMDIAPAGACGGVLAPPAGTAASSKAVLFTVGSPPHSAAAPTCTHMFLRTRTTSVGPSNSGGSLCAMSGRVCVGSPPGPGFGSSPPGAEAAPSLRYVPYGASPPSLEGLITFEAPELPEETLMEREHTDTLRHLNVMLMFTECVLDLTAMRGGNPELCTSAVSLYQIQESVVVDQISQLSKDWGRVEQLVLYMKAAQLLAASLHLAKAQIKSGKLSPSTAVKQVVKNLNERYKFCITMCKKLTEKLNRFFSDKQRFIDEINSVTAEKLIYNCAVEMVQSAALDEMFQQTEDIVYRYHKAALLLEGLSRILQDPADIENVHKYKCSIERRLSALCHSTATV

[13] = target: T6, Serine/threonine-protein kinase ULK3 (Homo sapiens) (UniProt Q6PHR2); conditions: at 1 µM
T6 sequence (whole entry): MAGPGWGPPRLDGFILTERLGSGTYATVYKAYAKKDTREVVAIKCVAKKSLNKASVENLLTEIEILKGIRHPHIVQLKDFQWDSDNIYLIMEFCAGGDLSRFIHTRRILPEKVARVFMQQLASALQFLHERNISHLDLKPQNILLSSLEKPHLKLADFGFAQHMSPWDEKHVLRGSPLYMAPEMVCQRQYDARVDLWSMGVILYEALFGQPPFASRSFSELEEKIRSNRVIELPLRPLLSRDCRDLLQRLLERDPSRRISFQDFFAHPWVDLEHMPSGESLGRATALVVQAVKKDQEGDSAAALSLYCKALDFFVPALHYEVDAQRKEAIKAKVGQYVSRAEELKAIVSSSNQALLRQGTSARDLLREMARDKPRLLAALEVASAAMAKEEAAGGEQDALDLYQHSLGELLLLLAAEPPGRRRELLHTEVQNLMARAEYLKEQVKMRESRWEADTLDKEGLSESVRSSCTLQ

[14] = target: T6, Serine/threonine-protein kinase ULK3 (Homo sapiens); conditions: at 10 µM
[15] = target: Serine/threonine-protein kinase VRK2 (Homo sapiens) (UniProt Q86Y07); conditions: at 1 µM
Chain of Serine/threonine-protein kinase VRK2 (Homo sapiens) (Q86Y07 whole entry): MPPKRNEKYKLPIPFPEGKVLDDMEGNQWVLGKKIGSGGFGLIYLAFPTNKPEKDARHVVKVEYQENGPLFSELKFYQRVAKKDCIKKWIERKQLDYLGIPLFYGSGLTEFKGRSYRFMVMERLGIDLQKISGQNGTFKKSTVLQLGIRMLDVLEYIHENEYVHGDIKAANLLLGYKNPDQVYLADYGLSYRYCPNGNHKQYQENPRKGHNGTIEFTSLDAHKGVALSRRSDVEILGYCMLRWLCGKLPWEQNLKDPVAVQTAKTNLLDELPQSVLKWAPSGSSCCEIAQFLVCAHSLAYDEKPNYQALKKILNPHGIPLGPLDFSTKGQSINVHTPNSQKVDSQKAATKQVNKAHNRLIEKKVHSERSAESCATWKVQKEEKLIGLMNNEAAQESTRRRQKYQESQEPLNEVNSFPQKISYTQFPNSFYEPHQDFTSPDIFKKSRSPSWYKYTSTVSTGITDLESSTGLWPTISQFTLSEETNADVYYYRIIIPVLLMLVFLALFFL

[16] = target: Serine/threonine-protein kinase VRK2 (Homo sapiens) (UniProt Q86Y07); conditions: at 10 µM
[17] = target: Angiopoietin-1 receptor (Homo sapiens) (UniProt Q02763); conditions: at 1 µM
[18] = target: Angiopoietin-1 receptor (Homo sapiens) (UniProt Q02763); conditions: at 10 µM
[19] = target: Serine/threonine-protein kinase WNK2 (Homo sapiens) (UniProt Q9Y3S1); conditions: at 1 µM;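 note: residual WNK2 kinase activity expressed as percent of uninhibited control, assayed in MOPS buffer at pH 7.0 containing EDTA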
Chain of Serine/threonine-protein kinase WNK2 (Homo sapiens) (Q9Y3S1 whole entry): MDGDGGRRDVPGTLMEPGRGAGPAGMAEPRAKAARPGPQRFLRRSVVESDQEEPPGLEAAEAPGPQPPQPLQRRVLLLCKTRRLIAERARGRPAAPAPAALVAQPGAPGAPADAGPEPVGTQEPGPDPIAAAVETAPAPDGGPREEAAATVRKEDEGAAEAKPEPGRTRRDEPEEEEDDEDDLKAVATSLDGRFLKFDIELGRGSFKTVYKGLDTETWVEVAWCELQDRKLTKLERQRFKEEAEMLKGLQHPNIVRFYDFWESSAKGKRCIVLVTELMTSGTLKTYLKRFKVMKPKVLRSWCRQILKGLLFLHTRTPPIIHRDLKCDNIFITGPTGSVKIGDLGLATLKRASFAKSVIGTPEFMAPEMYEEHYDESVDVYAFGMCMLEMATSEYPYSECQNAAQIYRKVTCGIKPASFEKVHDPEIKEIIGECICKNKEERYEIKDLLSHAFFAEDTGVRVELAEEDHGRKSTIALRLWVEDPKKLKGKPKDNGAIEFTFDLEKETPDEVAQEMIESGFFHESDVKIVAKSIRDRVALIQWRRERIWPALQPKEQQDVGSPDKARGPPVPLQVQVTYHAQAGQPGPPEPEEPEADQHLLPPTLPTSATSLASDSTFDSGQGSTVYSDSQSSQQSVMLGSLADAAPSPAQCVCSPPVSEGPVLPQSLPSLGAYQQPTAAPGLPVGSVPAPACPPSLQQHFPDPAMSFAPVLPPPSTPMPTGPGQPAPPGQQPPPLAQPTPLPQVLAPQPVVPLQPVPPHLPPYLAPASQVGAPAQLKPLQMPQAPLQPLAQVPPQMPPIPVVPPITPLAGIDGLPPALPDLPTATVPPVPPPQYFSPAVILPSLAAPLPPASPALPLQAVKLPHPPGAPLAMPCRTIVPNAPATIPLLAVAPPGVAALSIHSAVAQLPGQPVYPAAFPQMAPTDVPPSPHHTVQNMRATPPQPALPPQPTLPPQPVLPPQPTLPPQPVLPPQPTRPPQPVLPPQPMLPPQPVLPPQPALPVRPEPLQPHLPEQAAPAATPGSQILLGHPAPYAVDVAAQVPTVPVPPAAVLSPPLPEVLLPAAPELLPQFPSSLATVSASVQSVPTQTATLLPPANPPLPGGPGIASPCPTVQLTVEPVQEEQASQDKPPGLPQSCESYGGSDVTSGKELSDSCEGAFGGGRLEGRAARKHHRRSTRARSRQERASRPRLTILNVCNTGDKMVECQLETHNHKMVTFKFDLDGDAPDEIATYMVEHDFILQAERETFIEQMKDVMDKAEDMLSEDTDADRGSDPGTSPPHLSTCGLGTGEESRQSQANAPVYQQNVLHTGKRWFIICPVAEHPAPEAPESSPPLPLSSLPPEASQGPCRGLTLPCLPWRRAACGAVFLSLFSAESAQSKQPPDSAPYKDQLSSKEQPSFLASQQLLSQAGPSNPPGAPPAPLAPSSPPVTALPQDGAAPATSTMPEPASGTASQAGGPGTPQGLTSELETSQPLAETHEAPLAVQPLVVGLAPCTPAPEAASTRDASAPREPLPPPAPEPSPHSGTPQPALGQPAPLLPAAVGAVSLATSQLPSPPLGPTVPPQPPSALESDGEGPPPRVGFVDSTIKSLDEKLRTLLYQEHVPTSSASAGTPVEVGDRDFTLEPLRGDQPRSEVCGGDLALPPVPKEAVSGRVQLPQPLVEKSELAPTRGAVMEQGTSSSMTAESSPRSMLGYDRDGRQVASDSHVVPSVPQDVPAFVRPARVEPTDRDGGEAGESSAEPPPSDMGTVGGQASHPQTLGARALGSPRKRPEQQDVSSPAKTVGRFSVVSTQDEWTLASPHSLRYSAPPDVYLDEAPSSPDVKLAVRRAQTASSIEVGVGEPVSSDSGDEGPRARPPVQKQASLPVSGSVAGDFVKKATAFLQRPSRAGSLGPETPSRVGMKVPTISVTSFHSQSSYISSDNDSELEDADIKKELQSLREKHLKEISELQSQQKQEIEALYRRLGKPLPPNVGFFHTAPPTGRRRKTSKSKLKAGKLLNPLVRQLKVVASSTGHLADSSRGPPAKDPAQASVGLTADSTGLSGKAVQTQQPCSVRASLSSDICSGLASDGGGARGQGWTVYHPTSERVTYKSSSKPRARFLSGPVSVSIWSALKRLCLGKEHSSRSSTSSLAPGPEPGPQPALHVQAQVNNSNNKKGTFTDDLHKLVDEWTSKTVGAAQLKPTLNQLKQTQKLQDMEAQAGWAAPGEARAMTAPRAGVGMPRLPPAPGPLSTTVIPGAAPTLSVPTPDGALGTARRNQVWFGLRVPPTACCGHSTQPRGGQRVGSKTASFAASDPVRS

[20] = target: T5, Serine/threonine-protein kinase ULK2 (Homo sapiens); conditions: at 1 µM

Nc1n[nH]c2nc3ccccc3nc12 gave a residual activity [1] of 85%, a residual activity [2] of 87% and a residual activity [3] of 71%. The residual activity [4] was 81%, the residual activity [5] was 86% and the residual activity [6] was 86%. For the same compound, the residual activity [7] was 67%, the residual activity [8] was 84% and the residual activity [9] was 85%. It also gave a residual activity [10] of 87%, a residual activity [11] of 76% and a residual activity [12] of 92%. For the same compound, the residual activity [13] was 87%, the residual activity [14] was 84% and the residual activity [15] was 99% (inactive). The residual activity [16] was 86%.
CCCCc1c(-c2ccc(OC)cc2)[nH]c2nccnc12 was tested, and the residual activity [1] was 63%, the residual activity [2] was 81% and the residual activity [4] was 51%. It also gave a residual activity [5] of 11%, a residual activity [17] of 105% and a residual activity [18] of 82%. It also gave a residual activity [6] of 61%, a residual activity [7] of 57% and a residual activity [8] of 70%. The residual activity [9] was 76%, the residual activity [10] was 53% and the residual activity [11] was 55%. For the same compound, the residual activity [13] was 68%, the residual activity [14] was 69% and the residual activity [15] was 105% (inactive). For the same compound, the residual activity [16] was 100% and the residual activity [19] was 105% (inactive).
Work on Cn1c2ccccc2c2c3c(c4c5ccccc5n(CCC#N)c4c21)CNC3=O yielded a residual activity [1] of 12%, a residual activity [2] of 10% and a residual activity [3] of 40%. For the same compound, the residual activity [4] was 4%, the residual activity [5] was 9% and the residual activity [6] was 0%. For the same compound, the residual activity [7] was -1%, the residual activity [8] was 44% and the residual activity [9] was -12%. For the same compound, the residual activity [10] was 8%, the residual activity [11] was 8% and the residual activity [20] was 99%. For the same compound, the residual activity [13] was 39%, the residual activity [14] was 16% and the residual activity [15] was 97% (inactive). For the same compound, the residual activity [19] was 97% (inactive).
